Gli-Sufu block: antagonists of Gli-Sufu signaling; 340,000 tested, 0.74% active; inhibition, % at 5 µM; AID 588413; Sufu-KO-LIGHT fibroblasts, Gli luciferase reporter luminescence;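 active = inhibition above about 55%, limit read from the data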;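 also: 0% = DMSO-treated cells and 100% = wells with medium but no cells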
697 NFkB inh: inhibitors of the PMA/ionomycin-induced NF-kB reporter in 697 B cells. 697 B-cell NF-kB luciferase reporter, 16 h. inhibition, % at 4 µM. 330,000 tested, 0.33% active. AID 435022; in the data active = inhibition above about 35%
Jurkat NFkB inh: lowers PMA/ionomycin-induced NF-kB signal in Jurkat cells; PMA/ionomycin-induced NF-kB luciferase reporter, luminescence; inhibition, % at 4 µM; 330,000 tested, 0.53% active; in the data active = inhibition above about 50%
Mdm2-MdmX inh: human Mdm2/MdmX binding inhibition; O15151+Q00987; SaOS-2 split-luciferase Mdm2/MdmX complementation, luminescence; inhibition, % at 8 µM; 330,000 tested, 3% active; AID 485346;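 active = inhibition of at least 50% at 8 µM in the primary screen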
Target sequence (O15151 whole entry, looked up): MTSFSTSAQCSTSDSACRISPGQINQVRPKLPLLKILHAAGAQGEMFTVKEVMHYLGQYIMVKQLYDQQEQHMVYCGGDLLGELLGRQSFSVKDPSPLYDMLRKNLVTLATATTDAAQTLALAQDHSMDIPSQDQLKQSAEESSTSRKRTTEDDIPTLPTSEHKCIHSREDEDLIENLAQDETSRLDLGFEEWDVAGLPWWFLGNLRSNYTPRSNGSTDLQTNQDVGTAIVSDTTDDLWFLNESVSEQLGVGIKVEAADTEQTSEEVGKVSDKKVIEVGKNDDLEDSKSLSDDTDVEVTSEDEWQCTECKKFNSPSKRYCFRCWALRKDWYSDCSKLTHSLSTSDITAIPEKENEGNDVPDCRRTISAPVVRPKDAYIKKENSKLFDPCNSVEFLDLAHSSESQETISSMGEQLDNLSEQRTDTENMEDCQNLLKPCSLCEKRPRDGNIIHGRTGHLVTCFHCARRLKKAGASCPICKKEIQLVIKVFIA
Target sequence (Q00987 whole entry, looked up): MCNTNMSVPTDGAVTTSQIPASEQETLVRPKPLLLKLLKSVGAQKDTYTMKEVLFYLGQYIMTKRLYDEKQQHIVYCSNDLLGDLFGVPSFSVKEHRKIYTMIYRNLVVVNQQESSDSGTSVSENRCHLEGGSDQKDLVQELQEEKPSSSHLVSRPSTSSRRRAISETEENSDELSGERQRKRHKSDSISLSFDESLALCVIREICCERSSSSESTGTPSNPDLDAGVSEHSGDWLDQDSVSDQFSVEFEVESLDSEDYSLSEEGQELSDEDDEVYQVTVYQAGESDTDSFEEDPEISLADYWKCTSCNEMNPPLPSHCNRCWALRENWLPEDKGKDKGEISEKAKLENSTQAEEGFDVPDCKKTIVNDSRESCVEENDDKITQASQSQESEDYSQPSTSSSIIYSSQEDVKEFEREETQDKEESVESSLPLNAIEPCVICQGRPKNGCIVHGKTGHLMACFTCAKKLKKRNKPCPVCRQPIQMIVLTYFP
CSC inhib: cancer stem cell inhibition | cancer stem cell-like cells viability, luminescence | inhibition, % at 7.5 µM | 300,000 tested, 1.1% active | AID 2717; in the data active = inhibition above about 75%; tested in HMLE shEcad cells
Beta cell apopt: blocks beta cell apoptosis | INS-1E cytokine-induced death, ATP luminescence, 48 h; percent of positive-control rescue, neutral wells zero | protection from apoptosis, % (concentration not given with the values) | 300,000 tested, 0.8% active | AID 435005;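 active = Every replicate reaches about 75%, or at least half do and their mean reaches it too, limit read from the data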;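 also: 0% = cytokine-treated negative control wells and 100% = positive control rescue; higher means more ATP so stronger rescue from cytokine killing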
The depositor's hits bear a star; . = not tested or not shown. Sampled rows, rich in hits. Any-hit rate of the full collection: about 4.5%.

SMILES | Gli-Sufu block | 697 NFkB inh | Jurkat NFkB inh | Mdm2-MdmX inh | CSC inhib | Beta cell apopt
O=C(Nc1ccc(Cl)cc1)Nc1ccccc1Sc1ncc([N+](=O)[O-])s1 | -1 | -43 | -16 | -22 | 84* | 23
O=C(COC(=O)c1cccc([N+](=O)[O-])c1)Nc1ncc(Br)s1 | 10 | -2 | -1 | 23 | -22 | 0
CC(NC(=O)COC(=O)CN1C(=O)c2ccccc2C1=O)c1ccccc1 (centres undefined) | -3 | 7 | 14 | -13 | 3 | -3
O=C(/C=C/c1ccnc2ccccc12)c1cccs1 | -88 | -102 | -74 | -31 | 86* | -5
O=C(Nc1cccnc1)C1(F)C(F)(F)C(F)(F)C(F)(F)C(F)(F)C1(F)F | 24 | -128 | -1 | 4 | -9 | 110*
COc1cccc(/C=C/c2nc(C#N)c(NCC(C)C)o2)c1 | 28 | 20 | 9 | 0 | 128* | 11
O=C(Nc1cccc(F)c1)c1cc(S(=O)(=O)NCCC2=CCCCC2)ccc1F | 37 | -9 | 8 | 18 | 21 | 1
O=C(NC1CCCc2c1cnn2-c1cc(F)cc(F)c1)c1ccncc1 (centres undefined) | -7 | -5 | 2 | 0 | -1 | 0
Cc1cc(Br)c(OCC(=O)NN)c2c1CCC2 | -8 | 1 | 7 | 4 | -6 | -4
CCc1ccc(C(=O)NNc2cc(Cl)ccc2Cl)cc1 | 40 | 12 | 20 | 21 | 5 | 92*
Cc1c(NC(=O)c2ccc(CC(C)C)o2)c(=O)n(-c2ccccc2)n1C | 0 | -7 | -2 | -1 | -22 | -5
COc1cc(NC(=O)c2cc3c(=O)n(C)c4ccccc4c3n2C)cc(OC)c1OC | 6 | 19 | 11 | 8 | 9 | 0
C/C(=N\NC(=O)c1cc(-c2cccc([N+](=O)[O-])c2)n[nH]1)c1ccccc1O | -6 | . | . | . | 80* | .
COc1ccc(-n2c(CNc3ccc(C)cc3)nnc2SCC(=O)Nc2nc(-c3ccccc3)cs2)cc1 | 3 | 15 | 4 | 34 | 3 | 86*
CC(=O)C1=C(c2ccc(Br)cc2)C(=O)c2ccccc2C1=O | 16 | . | . | . | 114* | 107*
CCc1nnc2n1N=C(c1ccc(Br)cc1)CS2 | 1 | 28 | 27 | 4 | 7 | 17
C[C@@]12CCC=C[C@H]1[C@H](c1ccc3ccccc3c1)N(Cc1ccccc1)C2=O | 23 | -14 | 13 | 43 | 86* | -8
CN(C)c1ccc(NC(=S)NC23CC4CC(CC(C4)C2)C3)cc1 | -31 | -99 | -34 | 28 | . | 111*
CCOc1ccccc1CN1CCC(n2nccc2NC(=O)C2CCCC2)CC1 | 13 | 5 | 15 | 35 | 3 | 5
O=C(Cn1cnc([N+](=O)[O-])n1)c1ccccc1 | 24 | 2 | -1 | -4 | -5 | -3
N=c1c2c(ncn1Cc1ccco1)Oc1cc(O)ccc1C2c1ccccc1 (centres undefined) | 3 | 2 | 9 | 33 | 9 | 2
Cc1ccc([N+](=O)[O-])c2cccnc12 | 6 | 7 | 0 | 15 | -10 | -4
CC1C(=O)OC(c2ccc(Cl)cc2)C(C)(C)C1=O (centres undefined) | 10 | -5 | -26 | -7 | 10 | -4
COC(=O)c1ccc(COC(=O)CNC(=O)c2cccs2)cc1 | -1 | 11 | 1 | 5 | -3 | -8
COc1ccc(-n2c(SCC(=O)Nc3sc4c(c3C#N)CCCC4)nnc2-c2ccccc2OC)cc1 | -2 | 3 | -11 | 45 | 20 | 7
SMILES | Gli-Sufu block | 697 NFkB inh | Jurkat NFkB inh | Mdm2-MdmX inh | CSC inhib | Beta cell apopt
CCc1ccccc1NC(=O)CN(C)C(=O)Cn1ncc(Cl)c(Cl)c1=O | 10 | . | . | . | 56 | -6
CCn1c(-c2ccc(N(C)C)cc2)nc2ccccc21 | 38 | -144 | -63 | -63 | 6 | 113*
COc1ccc2sc(-c3ccccc3OC)c(-c3ccc(OC)nc3)c2c1 | -11 | -6 | -9 | 9 | 17 | 7
COC(=O)N/N=C/c1cn(CCOc2ccccc2OC)c2ccccc12 | 6 | 11 | 4 | 21 | -6 | -4
N#CC1=C(SCC(=O)c2ccc(Br)cc2)NC2=C(C(=O)CCC2)C1c1ccco1 (centres undefined) | -5 | 9 | 45 | 41 | 91* | .
O=C(NC(=S)NCCc1ccccc1)C1CCCCC1 | -9 | -17 | -19 | 8 | 102* | 3
O=C(N/N=C/c1ccc([N+](=O)[O-])s1)C(O)c1ccccc1 (centres undefined) | 29 | -4 | 21 | 42 | 3 | 94*
COc1ccc(/C=C/C(=O)N2CCN(c3ccccn3)CC2)c(OC)c1OC | 7 | 4 | -22 | 15 | -11 | 0
CCOC(=O)C1CCN(C(=O)c2cc(S(=O)(=O)N3CCc4ccccc43)ccc2OC)CC1 | 12 | -3 | 7 | 25 | -13 | -8
CCN(CC(=O)Nc1c(F)cccc1F)C(=O)C1CC(=O)N(CCc2ccc(OC)c(OC)c2)C1 (centres undefined) | -6 | 3 | 7 | -22 | . | 0
COc1cccc(CNC(=O)C2CCC(=O)N(C3CC3)C2)c1OC (centres undefined) | 1 | 9 | 8 | 1 | . | .
Cc1ccccc1Oc1cc(NC(=O)CCCn2nc(C)c([N+](=O)[O-])c2C)cc([N+](=O)[O-])c1 | 6 | -21 | 0 | 14 | 26 | 105*
CC(Oc1ccccc1C(N)=O)C(=O)Nc1ccc(S(=O)(=O)N2CCCC2)cc1 (centres undefined) | -6 | 9 | 23 | 3 | -6 | -1
COc1ccc2c(c1)C1(Nc3ccccc3-c3nc4ccccc4n31)C(=O)N2 (centres undefined) | 4 | -6 | 4 | 36 | -11 | .
Cc1ccc2c(Cl)cc(Cl)c(O)c2n1 | 59* | . | . | . | . | .
CCC(=O)NC(C)c1cc(Cl)c2cccnc2c1O (centres undefined) | 18 | -1 | -5 | 39 | -4 | -7
CC#CC[N+](C)(C)CCCCCCCC | 21 | -10 | 16 | 8 | 4 | 131*
COc1ccc(NC2CCCN(C(=O)c3ccc4nc(C)c(C)nc4c3)C2)cc1OC (centres undefined) | -9 | 0 | 5 | -5 | 15 | 2
Cc1cc(C)cc(C(=O)OCC(=O)NCc2cccs2)c1 | -10 | -16 | -3 | 23 | -3 | 2
OC(c1cc(-c2ccc(Cl)cc2)nc2ccccc12)C1CCCCN1 (centres undefined) | -1 | . | . | . | 116* | 121*
C[C@@H](NCCCn1cnc2c(OCc3ccccc3)ncnc21)c1cccc2ccccc12 | -10 | . | . | . | . | .
COc1cccc(C2CC(c3cccs3)=NN2C(=O)CSc2nc3c(cnn3-c3ccc(F)cc3)c(=O)[nH]2)c1OC (centres undefined) | -12 | -20 | 3 | 19 | 118* | 6
O=C1/C(=C\c2cc([N+](=O)[O-])ccc2O)SC(=S)N1Cc1ccc(Cl)cc1 | 16 | . | . | . | 104* | 4
CCCCNc1c(-c2ccc(SC(C)CC)cc2)nc2ccccn12 (centres undefined) | -20 | -102 | -133 | -131 | 92* | 16
Cc1ccc(COc2ccc(Br)cc2/C=N/O)cc1 | -64 | -160 | -102 | -126 | 78* | -10
O=C(/C(=N\Nc1ccc(Br)cc1)Sc1nnnn1-c1ccccc1)c1ccccc1 | 6 | 1 | 12 | -1 | 26 | 10
O=C(NC1CCSc2ccccc21)c1ccc(F)c(S(=O)(=O)N2CCOCC2)c1 (centres undefined) | 6 | 2 | -2 | -11 | 8 | 0
